Molecules are shown by their SMILES. Screen size: about 47,000 compounds; about 2,800 (6%) were called active. The list comes from a sample in which actives are over-represented; it also holds similar structures and randomly drawn compounds. Unmarked numbers belong to inactive results. Rule as the data show it: active = z-score above about 3 (passing the limit was not always enough); inactive = the rest.

In this experiment the target is Endoribonuclease Dicer (Homo sapiens) (UniProt Q9UPY3). Briefly: Dicer cleavage of pre-miR-21 blockers – biochemical, cat-ELCCA, chemiluminescence, primary screen (AID 1347074).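 Also: plate controls were vehicle for no effect and no enzyme for full effect; higher signal means more uncleaved substrate so more Dicer inhibition.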 The following applies: cat-ELCCA pre-miR-21 Dicer processing, at 25 µM, active compounds read high.
Endoribonuclease Dicer (Homo sapiens), sequence (Q9UPY3 whole entry, looked up): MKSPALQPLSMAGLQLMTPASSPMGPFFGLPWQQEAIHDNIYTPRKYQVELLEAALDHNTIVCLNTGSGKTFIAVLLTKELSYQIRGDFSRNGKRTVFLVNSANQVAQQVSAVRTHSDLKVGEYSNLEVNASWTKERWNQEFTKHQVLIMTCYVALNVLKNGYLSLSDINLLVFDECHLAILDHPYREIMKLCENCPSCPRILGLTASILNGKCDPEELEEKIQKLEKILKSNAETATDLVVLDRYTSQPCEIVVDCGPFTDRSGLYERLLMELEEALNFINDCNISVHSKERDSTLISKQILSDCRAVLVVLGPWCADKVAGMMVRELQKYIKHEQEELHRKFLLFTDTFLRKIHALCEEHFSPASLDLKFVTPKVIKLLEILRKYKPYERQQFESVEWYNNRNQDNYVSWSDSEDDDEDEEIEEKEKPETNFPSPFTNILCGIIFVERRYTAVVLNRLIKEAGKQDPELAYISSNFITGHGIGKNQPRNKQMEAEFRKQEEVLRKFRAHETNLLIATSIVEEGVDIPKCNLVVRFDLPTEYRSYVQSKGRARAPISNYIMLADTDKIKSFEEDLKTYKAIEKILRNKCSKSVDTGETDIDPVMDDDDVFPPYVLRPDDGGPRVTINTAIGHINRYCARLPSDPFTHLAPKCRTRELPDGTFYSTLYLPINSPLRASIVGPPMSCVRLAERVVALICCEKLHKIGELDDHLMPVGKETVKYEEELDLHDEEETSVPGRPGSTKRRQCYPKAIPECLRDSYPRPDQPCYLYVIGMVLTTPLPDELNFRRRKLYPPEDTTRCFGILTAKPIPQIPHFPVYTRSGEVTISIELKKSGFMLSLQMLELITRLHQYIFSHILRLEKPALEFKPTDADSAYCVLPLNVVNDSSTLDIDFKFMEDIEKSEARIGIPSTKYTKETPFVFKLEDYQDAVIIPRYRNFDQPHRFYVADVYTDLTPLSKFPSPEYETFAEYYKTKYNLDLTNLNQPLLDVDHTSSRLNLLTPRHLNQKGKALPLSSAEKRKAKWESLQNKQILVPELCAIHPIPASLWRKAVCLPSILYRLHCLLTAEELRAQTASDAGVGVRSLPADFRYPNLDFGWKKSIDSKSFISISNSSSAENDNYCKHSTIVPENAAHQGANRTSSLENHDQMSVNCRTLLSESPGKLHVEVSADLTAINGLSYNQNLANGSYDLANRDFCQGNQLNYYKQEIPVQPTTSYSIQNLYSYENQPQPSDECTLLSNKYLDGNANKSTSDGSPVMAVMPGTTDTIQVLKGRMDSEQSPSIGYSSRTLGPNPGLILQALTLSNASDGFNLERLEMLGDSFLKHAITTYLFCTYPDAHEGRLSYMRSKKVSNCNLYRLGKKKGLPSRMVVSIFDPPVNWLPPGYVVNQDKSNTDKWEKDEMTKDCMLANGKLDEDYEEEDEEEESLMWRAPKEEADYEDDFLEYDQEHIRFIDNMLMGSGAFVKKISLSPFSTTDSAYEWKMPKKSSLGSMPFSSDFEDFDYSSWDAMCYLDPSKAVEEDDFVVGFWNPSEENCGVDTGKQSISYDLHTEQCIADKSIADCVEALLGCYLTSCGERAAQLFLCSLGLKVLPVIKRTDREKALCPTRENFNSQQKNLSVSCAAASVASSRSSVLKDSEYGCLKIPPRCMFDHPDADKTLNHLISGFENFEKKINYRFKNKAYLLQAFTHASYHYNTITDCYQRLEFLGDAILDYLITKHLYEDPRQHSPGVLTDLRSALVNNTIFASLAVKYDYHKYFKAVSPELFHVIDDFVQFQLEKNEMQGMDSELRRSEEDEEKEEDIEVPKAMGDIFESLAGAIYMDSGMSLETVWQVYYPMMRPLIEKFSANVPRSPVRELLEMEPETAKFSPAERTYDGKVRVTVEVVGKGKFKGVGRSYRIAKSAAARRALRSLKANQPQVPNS
Turning to `c1ccc2[nH]c(NCCN3CCOCC3)nc2c1`, the z-score is -0.76.

In the case of `CCn1nc(C)cc1-c1n[nH]c(=S)n1-c1ccccc1`, the z-score was -0.98.

`COC(=O)C(C(=O)OC)=C(SC)SC`: the z-score was -1.16.

As for `O=[N+]([O-])c1ccc(S(=O)(=O)c2ccccc2)cc1OS(=O)(=O)c1ccc(Cl)cc1`, the z-score is 0.46.

In the case of `CCOC(=O)c1sc(SC)c2c1-c1ccccc1N(C)S2(=O)=O`, the z-score was -1.61.

With `Cc1c(C#N)c(NC(=O)c2ccc(Cl)cc2)n(CC2CC2)c1C`, the z-score is 0.46.

Turning to `O=C(NCc1cccnc1)c1cnc2ccccc2n1`, the z-score is 0.67.

With `Cc1ccc(-c2ccc3c4ccccc4c(C(=O)C(F)(F)F)c-3o2)cc1`, the z-score is -0.14.

On to `NC(=S)NNC(=O)c1cccc(C(F)(F)F)c1`, for which the z-score is 33.4 (active).

As to `Cc1ccc(C(=O)CC2(O)C(=O)N(CN3CCCCC3)c3ccc(Br)cc32)cc1` (stereo not given), the z-score was 0.51.

In the case of `Cn1nc(Oc2nc(N3CCCCC3)nc(N3CCCCC3)n2)ccc1=O`, the z-score is 1.65.

For the compound `CCc1c(C)nc2cc(-c3ccc(Br)cc3)[nH]n2c1=O`, the z-score was 1.4.

On to `Cc1cc(=O)[nH]c(SCc2cn3c(C)cc(C)nc3n2)n1`, for which the z-score is 2.76.

`COC(=O)c1c(C)oc2ccc(NS(=O)(=O)c3cccc4cccnc34)cc12`: the z-score was 3.25 (active).

As for `COc1ccc(/C=C/c2noc(-c3ccccc3O)n2)cc1OC`, the z-score is 0.89.

Turning to `COc1ccc2cc(S(=O)(=O)N3CCN(C(c4ccccc4)c4ccccc4)CC3)ccc2c1`, the z-score was 0.57.

In the case of `Oc1ccccc1C=NCCCN=Cc1ccccc1O`, the z-score was 4.14 (active).

On to `CN(C)/C=C/c1nnnn1-c1ccc(Br)cc1`, for which the z-score is 2.13.

Regarding `Cc1ccc(/C(O)=C2\C(=O)C(=O)N(CCCN3CCOCC3)C2c2ccc(C)cc2)cc1` (stereo not given), the z-score was 0.47.

Regarding `CCc1ncc(C(O)c2ccccc2)n1C` (stereo not given), the z-score was -0.48.

With `O=C(NCCC(O)C(=O)O)OCc1ccccc1` (stereo not given), the z-score was -1.43.

For `O=C(c1cccnc1)N(c1ccc2oc(=O)sc2c1)S(=O)(=O)c1ccccc1`, the z-score was 3.74 (active).

As for `C=CCn1c(Oc2ccccc2Cl)nc2c1c(=O)n(C)c(=O)n2C`, the z-score was 0.6.

`CCN1C(=O)C2(/C(=C(/O)c3ccc(OC)c(C)c3)C(=O)C(=O)N2CCCOC)c2ccccc21` (stereo not given): the z-score was 1.63.

For `CCN(CC)c1ccc(C2Nc3ccccc3-c3cc(C)nn32)c(O)c1` (stereo not given), the z-score was 0.47.

As for `O=[N+]([O-])c1ccc(CC(O)N2CCN(c3nc4ccc(Cl)cc4s3)CC2)cc1` (stereo not given), the z-score is -0.91.

As to `COCCOC(=O)C1=C(C)NC2=C(C(=O)CC(C)(C)C2)C1c1ccc(Br)cc1` (stereo not given), the z-score is -0.9.

`COc1ccc(-c2c(-c3ccccc3)oc3ncnc(N)c23)cc1`: the z-score is 4.1 (active).

Take `Brc1cccc(CN2CCN(Cc3cccnc3)CC2)c1`: the z-score was 1.06.

For the compound `O=C(NCc1ccc2c(c1)OCO2)c1ccc(Cn2cc(Cl)cn2)cc1`, the z-score was 1.8.

As to `Cc1cc(C)c2c(n1)sc1c(=O)n(C)cnc12`, the z-score was 1.74.

For `O=C(/C(=N\N=C\c1ccc2c(c1)OCO2)c1ccccc1)c1ccccc1`, the z-score is -1.69.

As for `O=C(CSc1nnc(-c2ccco2)c(-c2ccco2)n1)Nc1ccc(Br)cc1`, the z-score was -1.71.

As to `CC(C)C(=O)NNc1ncc(C(F)(F)F)cc1Cl`, the z-score was 0.4.

With `CC1(C)CC(=O)C=C(Nc2cc(-c3ccc(Cl)cc3)[nH]n2)C1`, the z-score was 2.1.

For `O=C(O)C1CC(=O)N(Cc2ccccc2Cl)C1` (stereo not given), the z-score was -1.02.

On to `CNC(=O)CSc1nc2ccccc2[nH]1`, for which the z-score was 1.43.

For the compound `O=C(c1cccnc1)N(c1cc2sc(=O)oc2c2ccccc12)S(=O)(=O)c1ccccc1`, the z-score is -2.86.

As to `COc1cccc(CNCc2ccc3c(c2)OCO3)c1`, the z-score is 0.54.

Take `COc1ccc(C2CC(=O)C3=C(C2)Nc2ccccc2NC3c2cccc(Cl)c2)cc1` (stereo not given): the z-score was 2.07.

Turning to `C/C(=N\NC1=NCCCN1)c1ccc(Cl)cc1`, the z-score was -0.42.

For `COc1cccc(C2Nc3ccccc3-c3cc(C)nn32)c1O` (stereo not given), the z-score is -0.43.

For the compound `O=C(Nc1cccc2ncccc12)c1sc2ccccc2c1Cl`, the z-score is 0.23.

Take `COc1cccc(CNC2CS(=O)(=O)CC2O)c1` (stereo not given): the z-score is 0.5.

As for `CCOc1ccc(-c2nc(-c3ccc(C)nc3OC)no2)cc1`, the z-score was 0.23.

Regarding `Cc1ccc(S(=O)(=O)Nc2cccc(-c3cn4ccccc4n3)c2)cc1C`, the z-score was 5.71 (active).

Turning to `NC(=O)C1CCN(C(=O)C2CC(c3ccc(Cl)cc3)=NO2)CC1` (stereo not given), the z-score was -1.13.

For `CCc1ccc(C2CC(=O)Nc3n[nH]c(-c4ccc(Cl)cc4)c32)cc1` (stereo not given), the z-score is 0.45.

In the case of `O=C(c1cccn1-c1ccc(F)cc1)C(F)(F)F`, the z-score is -0.2.

Regarding `O=C(N/C=C/c1ccsc1)Nc1cc(C(F)(F)F)cc(C(F)(F)F)c1`, the z-score was 0.88.

`COC(=O)c1ccc([C@@H]2Nc3ccc(F)cc3[C@@H]3C=CC[C@@H]32)cc1`: the z-score is 0.68.

`CCOC(=O)C1=C(C)NC2=C(C(=O)c3ccccc32)C1c1ccc(OC(=O)c2ccccc2)cc1` (stereo not given): the z-score is -1.18.

In the case of `c1ccc(C2=Nc3cccc4cccc(c34)N2)cc1`, the z-score is -0.61.

Turning to `COC(=O)c1cc(NC(=O)NC(=O)c2c(Cl)cccc2Cl)ccc1S(=O)(=O)Cc1ccc(Cl)cc1`, the z-score was 1.45.

Regarding `FC(F)(F)c1ccc(/C=N/Nc2nccc(C(F)(F)F)n2)cc1`, the z-score was 0.54.

For `COc1ccc(OCCn2cc(C(=O)C3CC3)c3ccccc32)cc1`, the z-score was 3.94 (active).

As for `Cc1ccc(-c2nnc(NCc3ccccc3)c3ccccc23)cc1S(=O)(=O)N1CCOCC1`, the z-score is 3.46 (active).

As to `Cc1ccc(NC(=O)C/C(N)=N/O)cc1Cl`, the z-score is 1.48.

As for `O=C1c2ccccc2C(=O)C1c1ccccc1`, the z-score was 0.31.

For the compound `CCC(C)c1ccc(O)c(/C=N/Nc2ccccc2)c1` (stereo not given), the z-score is 6.05 (active).

On to `COCCCNC(=O)Cn1cc(C(=O)C2CC2)c2ccccc21`, for which the z-score is 1.99.

For `CN(C)[C@@H]1C(=O)C(C(N)=O)=C(O)[C@@]2(O)C(=O)C3=C(O)c4c(O)ccc(Cl)c4[C@@H](O)[C@H]3C[C@@H]12`, the z-score is 0.22.

In the case of `CC(=O)Nc1ccc(C(=O)CSc2nc3nc(C)cc(C)c3c(=O)[nH]2)cc1`, the z-score is -0.34.

On to `Cn1nc(-c2ccc(Cl)cc2)[nH]c1=O`, for which the z-score is -1.42.

Turning to `O=C(O)Cc1ccc(-c2ccccc2)cc1`, the z-score is -0.37.

With `Cc1cc(Br)c(NC(=O)c2ccc(Cl)cc2)c(Br)c1`, the z-score is 4.71 (active).

On to `COc1ccc(Cc2nc3c4c5c(sc4ncn3n2)CCCC5)cc1OC`, for which the z-score is 0.1.

Consider `CCOC(=O)CSc1nc2cc(Cl)ccc2s1`, for which the z-score is 0.3.

In the case of `O=S(=O)(c1cc(Cl)ccc1Cl)N1c2ccccc2OC1c1ccc(Cl)c(Cl)c1` (stereo not given), the z-score was -0.36.

Regarding `COc1c(Br)cc([N+](=O)[O-])c(OC)c1C(N)=O`, the z-score is -0.32.

In the case of `Cc1nc(-n2cccc2)sc1C(=O)N/N=C/c1ccc(Cl)cc1`, the z-score was 0.46.

Take `CC(C)c1cc(C(C)C)c(S(=O)(=O)NCc2cccnc2)c(C(C)C)c1`: the z-score was -0.34.

Turning to `Cc1cc(NC(=O)CCC2COc3ccccc3O2)no1` (stereo not given), the z-score was 0.67.

`CCN(C(=S)Nc1c(C)cccc1C)c1ccccc1`: the z-score is 3.03 (active).

Take `CN(C)C(=O)Nc1ccc(C(C)(C)C)cc1`: the z-score was 0.46.

`CCOC(=O)C1Cn2c(nc3c(c2=O)C(C)(CC)Cc2ccccc2-3)S1` (stereo not given): the z-score is 3.52 (active).

Turning to `O=C(CSc1ncnc2c1sc1nc(N3CCOCC3)c3c(c12)CCCC3)N1CCCCC1`, the z-score is -0.18.

On to `CCCCSC1=C(C#N)C(=O)NC(C)S1` (stereo not given), for which the z-score was 1.98.

On to `Cc1ccc(-n2nnnc2-c2ccc(Cl)c(Cl)c2)c(C)c1`, for which the z-score was -1.31.

On to `Oc1ccc(C2Nc3cccc4cccc(c34)N2)cc1`, for which the z-score was 0.15.

On to `COc1ccc2[nH]cc(CCC(=O)O)c2c1`, for which the z-score is 2.43.

As to `CCOCCOC(=O)C1=C(C)NC2=C(C(=O)CCC2)C1c1ccc(O)c(OCC)c1` (stereo not given), the z-score was -0.34.

Take `O=C1c2oc3ccccc3c(=O)c2C(c2cccc(O)c2)N1Cc1ccccc1` (stereo not given): the z-score is 0.58.

For the compound `O=[N+]([O-])c1ccc(Sc2ccc(Cl)cc2)nc1`, the z-score is -0.03.

On to `COC(=O)C1=C(C)NC2=C(C(=O)CC(C)(C)C2)C1c1cc(Cl)c(O)c(OC)c1` (stereo not given), for which the z-score was 3.12.

Regarding `CC(C)Cn1c(C2CC(=O)N(c3ccccc3)C2)nc2ccccc21` (stereo not given), the z-score is 5.98 (active).

Take `Cc1ccc(C2CC(c3cccc(C)c3)n3nc(N)nc3N2)cc1` (stereo not given): the z-score was 0.14.

As to `C/C(=N\NC(=S)Nc1cccc(F)c1)c1ccco1`, the z-score was 5.72 (active).

`FC(F)(F)c1cccc(NC(=S)NNc2nccc(C(F)(F)F)n2)c1`: the z-score was 3.39 (active).

Regarding `COc1ccc(C2CC(=O)c3cn4nc(C)nc4nc3C2)cc1OC` (stereo not given), the z-score is -0.07.

On to `CC(C)(C)OC(=O)n1ccc2cc(Br)ccc21`, for which the z-score is 3.27 (active).

In the case of `O=C(Cn1nnc(-c2ccccc2Oc2ccc(Cl)cc2Cl)n1)NNC(=S)Nc1ccccc1C(F)(F)F`, the z-score is 4.43 (active).

As for `Cc1ncc([N+](=O)[O-])n1CCOC(=O)c1ccc(Br)cc1`, the z-score is -0.13.

For the compound `CN(C)C(=O)Sc1nnc(C2CC2)n1-c1ccc(Cl)cc1`, the z-score was 15.9.

For the compound `COc1ccccc1C1=Nc2cccc3cccc(c23)N1`, the z-score is -0.3.
